# Measured values: the supplement of paper PMC10681739
# In all, about 4,100 sequences were measured (“arbitrary fluorescence units”: median about 780, highest 2% from about 22,000 on). The full list was thinned out, with the highest values kept by preference.
# Target: T1, ETS1 (UniProt P14921)
# T1 sequence: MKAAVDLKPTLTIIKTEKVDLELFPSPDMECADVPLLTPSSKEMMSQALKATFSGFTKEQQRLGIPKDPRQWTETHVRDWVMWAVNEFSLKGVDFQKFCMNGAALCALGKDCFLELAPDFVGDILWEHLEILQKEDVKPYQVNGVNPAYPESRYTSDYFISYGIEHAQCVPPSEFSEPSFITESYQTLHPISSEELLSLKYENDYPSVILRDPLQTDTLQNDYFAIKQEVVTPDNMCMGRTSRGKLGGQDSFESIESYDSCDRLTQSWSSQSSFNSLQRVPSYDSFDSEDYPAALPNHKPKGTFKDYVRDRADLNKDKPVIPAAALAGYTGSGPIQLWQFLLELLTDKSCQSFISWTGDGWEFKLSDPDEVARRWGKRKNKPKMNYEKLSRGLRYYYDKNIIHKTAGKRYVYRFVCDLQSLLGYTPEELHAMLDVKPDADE
# Test: ETS1 binding intensity (PBM fluorescence), ETS1 alone (arbitrary fluorescence units); higher = stronger binding
# Conditions: ETS1 concentration 1 nM; RUNX1 concentration 0 nM
# Procedure: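 gcPBM on 36-bp genomic-derived probes (partner site mutated) containing one ETS1 site and no RUNX1 site. Recombinant human ETS1 (1 nM) was incubated alone or with RUNX1 (25 nM) and detected by anti-ETS1 antibody fluorescence. Values are medians over 4 replicate spots (not normalised). The probes sit in constant array flanks that are not printed.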
row,Sequence,ETS1 binding intensity
1,TGCGCCGGAAGTGCATGAGCTGCCGATGAGGTGCTT,8970
2,GCAGATATCACAGACTCTCTCCTTTCCTGCTGAATA,546
3,CCTGACTTCCTCCTCCCCCTCCCGCCCCAATTCCGC,4620
4,GCGGGGCGTGTCCACGCACTTCCGGTTTTCTCGAAA,28700
5,TAAAATTTCGGGAGGGGACTTGGTCCTTCCTGTTGC,735
6,ACCCACTTCCTGTTAGAGCATCTTTGCAACCCCAGG,30200
7,GCTCGTTTGGGGTTACTGACATCCGGCCTTCATTTC,5140
8,GGTCACGTGTCCACGGGGACCGGAAGTGGCGCCCGG,14400
9,CTGCCCATCGCTGTTAACTTTTCCGCCTCCTTAAAG,492
10,AGCACTTCCGTTTGGGCAGGGCTGAGGGCCGGAGGG,16800
11,CCGGGACCTCGGCTTGGGCTCACGGCCACTTCCGAC,393
12,TGCCGCCTGCAGCACCCTCCCCATTTCCTGGCTGTA,1190
13,GGCCTCGCGGCGTCTCTGCTGCTTCCGCCTTCCCGG,854
14,GAAGGGAGGAAGCCTGAGAACTGTTGTCTCCTGAAG,424
15,TAGGTTTGGGGTAGAAGCTGCAGGAACTTCCTGTCC,1710
16,CTTTCTGTCGAGGTCAGGTTTCCTCTCCTTTATGAA,437
17,CCATTGGCGGGCGGCTTGAATGACGGAAGTGACGGC,872
18,CGGGACAGCGACGGGCCAGGTGACCGGAAGAGGCCG,1770
19,CACGGAGCCACTTCCGGCGGCTGTGAGCGCAAAACC,35500
20,CTGAAACAGGAAACAGACAAAGTCACAAGGTTCGCA,5430
21,CCTGCTGCTGTCAGCCCTGTCTCTTCCTGTTTCTGC,1030
22,CTCCCCCAGCACATCCTCTGCCACTGCTGCCTTTCC,1720
23,TATCATTTTTACGACAGAGGTACAGGAAATTGTTTC,733
24,GAGAACTTCCGGTGCGCTCCCCGGGACTGCAGTCCC,46000
25,CGTTTCCTGTCTGGGACTGCGCCCACGCGATCACGT,38800
26,GCAGGACTTCCTGTGTTGTGCTAACCCCAAATTACA,22100

row,Sequence,ETS1 binding intensity
1,ACAAAAAAATCACACACCCAACGGAAACCATAGAGA,669
2,TTGGCCTGGGCTCTGGGCCACTTCCTGTGCTCTCCA,5490
3,TGGCTGTCACTTCCTGTCCCACTGTCGTTCCTGGGA,20600
4,TACGCACACGCTTCGGGATCCTTCCGCTCCGGGTTA,644
5,TTCAGGCGGCAAAGAACAGACCTGCAGGAGGAAATA,404
6,CTTAGCACTTGTAGTCAGCCTGCTTCCGGCTGTGGC,2100
7,AATGAGCCCCAGAACCCTTTTCCTTCCGGCCTGTGC,1520
8,CGTGTGAGGGGGCGCAAGGCAGCGGCAGCTTCCGCC,830
9,TTCTCTGGGGACAATTAGGGTTTCTGGGTTTCCTGA,457
10,GAGCTGCAAGTCACAAAGACCGGAAGTGCGCGTACG,26000
11,GGGTCCTTCCGGGTTTTGTGTCGAATCTACGGCGGC,7400
12,TCCAGCGCCGCTGGGCCAACGAGAGCGCTTCCGGCC,1740
13,GTAGCAACAGCAGGCTCACACACCGGAAGTGCTCGC,9380
14,TGGGGCCTTGTTATCACAGCACTTCCTGTTTGCTTT,7990
15,TTTCTTCCTGTTTGCATCACCCCAAATCCACTATCA,16900
16,GTCCAACAGCAGCCAGGCAAGCACATCCTGCCCCAC,1980
17,CCCAGAGCTTCCGATTGGCTCTTCTGAGGTGGCGGG,1750
18,CGACGTCACTTCCGCTGGTTCAAGCACCGTGAGACT,21400
19,AGCAACCTACTACCCGGCGCCTGATTCACTTCCCTC,391
20,GAGAAACGTCAGGCATGGCCGGGCCACCAGGAAAAC,347
21,GACTGCGCCGGACGCGCCAGCCCTGCGCGATGACGT,678
22,TTTCGAGAAAACCGGAAGTGCGTGGACACGCCCCGC,31500
23,GGTCGCTCTGGTGACGGGGGAGGAAATTCTGTCCGT,512
24,CAAAGTGATGGGGGAAATGGTTGTAGTTTTGGGTGG,514
25,GGATCGGCCTGAGGTGTGTCTCATTTCCTGTAGGTA,2130
26,CCCACTTCCTGTCTGCTTCCCTCCTCCGCTCAGACC,28400

row,Sequence,ETS1 binding intensity
1,CTCTGGGAGGCCGCCGCTTTCCACCGGAAAGAGGGT,555
2,CCACCGTGCTGTAAACTGCACTTCCTCACTTAGCAC,870
3,GCTTGTCTTCCGGTTTCGTCGCCGCCGTAGGCGCAC,16700
4,GCTGCTTCCGGCCGCTGGTCGCAGGGCTGAGGGACT,26400
5,AAGGTCGAGGTCTCGGCTTCCCCGGAACTTTTTGCT,295
6,CGGGAATCCACGGAATTTACTGCCGGAAGTTCGGCG,2700
7,GACGCAGCCCCAGAGCGATTCGCGTCCCGGAAGCGG,491
8,ACAAAGTCAGTGGCAATGTGGAACGTCCGCCAAGAG,384
9,CCAGGAGGGATGGGGAAGTTCACCAGACACTCCATG,444
10,TTATCTGTCGTTCTTTTATGGGGTGGGCTTCCTCTG,503
11,GACAAGATTGCAGGTGGCAACCCCATCCGGTTTGTT,1400
12,CAGCATGAGGGTGCACACACCGCTTCCTTAGAGGTT,757
13,ACAACTTCCTGTGGGATTTTTGGTGTCTACGGCTCA,37400
14,CCCACTTCCTGTCCCTGCATGCTCTGGGGCAGGCAG,31100
15,GGGGGAGTTTTCGGAAGCGCTAACAGCGTTGGGGCC,566
16,GTGCAACTGCTGTAAAAATAGGAAGTGGGGGAGGAG,861
17,GGCAGGAAAGAGCTGATGCATTTCAACAGCAGCCTG,477
18,TTCTATCCTGCCTTGCATGTCTTTAATCACACTGAG,1540
19,GTCTTACTTCCTGTCCCCGCCCACCTCGACTGTCTT,22700
20,TAGGTCACCTCCGCGACACAGCAACGGAAGTAGGGT,1110
21,TTTCTGACTTCCTGTGTGCTTCAGAAACCCCAATGA,25100
22,CTCCGCGCAGCCCCAGAGACCCTTGGGAAGTGTGGT,320
23,CTCAGCGGCAGCAAGCCCCACCCCGGAAGTCGGCTG,1590
24,TGCTCCACTCGGAAGTGGTGCCGAAGCTCTTCGATG,905
25,GCCCGGCTTAGCCGCGTCGCGGAAGTCCGCTCTCTG,397
26,CTTGACTTAACTACAAGACAGGATGGGTTGATGAAG,426

row,Sequence,ETS1 binding intensity
1,CACCCAAGGATATGCTTTTTTTTGGCAAGTCACATC,604
2,CTGACGCATTTCCGGCCTTTGGGGTTGATCGGTCAT,26200
3,GTTGCAAAGGCGCCTACAACTACTTCCGCTTCTAGT,4670
4,AGTAACCAGCAGGCTGTGCCGGCAGGATGTTGTCTT,469
5,CTCTGCTTCCTGTCTTTGAATGCCTCTGTGATTTTC,13400
6,TGTTGCCACTGTTAGACTAGAGAGCATCCTGTTGTT,851
7,CTGCCTTTCCTGCTAGGGTACAAATCACAGCCTTAG,1670
8,TCACAATCGCTCACAAAGACAGGAAGTAACTGTCAG,3450
9,CCTTTGGGGTAGCAGTGGCCCCGCGCGGAGGAAGTT,303
10,CTCAGACCCTCAGTGAGGTCTGACGTCATTTCCTGC,734
11,CGGGTTAAACAGCAGCCGCGCCCACACTTCCGGGGT,2120
12,GGACGCTTCCGGTGGAAGGGAGCTGTTACGGGGCTT,32900
13,CTCCTGGGCTTGTAGTTAGAACATCCTGCAGCAAAG,1130
14,TACAGCTTCCTTCACCCCACTTGGGGCCTGGGTTAC,1140
15,GGCCAAGAAATCCACTCAGAGGAAATCACAGGCCTG,439
16,CTAGCAGCTTCCGAGGGGGCGGCGGCCGGAGCGAGT,784
17,GCGAGCACTTCCGGTGTGTGAGCCTGCTGTTGCTAC,32800
18,AGTTGCTAAGGAAATGACTGCCTGCAGCGCCTGGCC,610
19,CCTGCCTTCCGTCTTCCAGGCAGAACGACAGAGAGG,1710
20,CCTGCTGTGACTTCGGCTGTTTTCCTGGCCTGTGAG,387
21,ATGGATGGGGTTGCTTGCGTGAGGAAATACTTGATG,524
22,TGAGCCCTACTTCCGGTGGTGCTGTGCTCTGCCCCT,29700
23,GGCCGACGGGAAGTGTAGTCCGGCCTGCAGTCCGGG,1970
24,CCGCCGACACACTTCCGGCGGCCACCAGAGGGTATT,21200
25,CAGTCTGGCCATGAGGTGCCACTTCCTCTCTGGTTT,1550
26,ACCTTCGCCGCTGTCCCCAGCCTCTTCCTGTCCCGG,1130

row,Sequence,ETS1 binding intensity
1,CGGCCTCTTCCGGTCACCTGGCCCGTCGCTGTCCCG,17300
2,GCACGTGTTTCCTGGGGCTGCACCCCAGCACCACAC,2380
3,CAAGAGCCGGAAGTCCCTTGTGCCGTAGTCCTTCCC,9220
4,GGCTGCGCCGGCTGGGGTGTTCCTCCGACTTCCGGA,1590
5,CCCAATTTCCTTTGCTCTGCTGTCTGCCAACCCCAA,3560
6,CTTACGGCCTCGCGCCATGGGCAGTATCCGCCGCCA,328
7,CTCTTGGCGGACGTTCCACATTGCCACTGACTTTGT,616
8,TCTAAATCACTTCCTGTTACAGAAACTACAGGCCTG,26900
9,TGGAAGAGCCCCACGACATGTGCTTCCTGCGTGCTG,596
10,AGACGGGACCGGAAGCCGGGCCGTAGGCGGCCGGGC,12100
11,GGAGCGCGCTGGGGACGTTTAAAGGAAATTTACAAT,363
12,GCACCACCGGAAGTAGGGCTCAACCTCCGCTCATTT,24400
13,CCCTCCGGCCCTCAGCCCTGCCCAAACGGAAGTGCT,787
14,GCCACACTTCCGGCGGGGCTGCGACTGCAGAGGGGC,38700
15,GAAGTCACATCCTGTCTGTTGGGGCAGGGCACAGAG,23500
16,CACGGTCTTTGCCGCTCAGCTTCCCGGAGTCCGCGC,458
17,CATCTGTTGTCTCCTTGAAGTCACATCCCACAGGAG,438
18,TGACTTCCGGTCCGTAGTGGGGCCTTCGGTGGGAGT,35800
19,TTGCGCCGGACGCCACTTTCGGTCCCCGTGGACACG,602
20,TGTCTCATTTCCTGTAGGTAACAGGCACCAAAATAG,26500
21,CTCCCACGCTCCCCTTCCGGCCCCGCTGCGCTGTGA,3160
22,AATGAGCCCCAGAACCCTTTTCCTTCCGGCCTGCAC,1300
